Assay results: PubChem BioAssay AID651900 (Broad Institute, 2012)
Some of the results follow. Calls of active or inactive are those of the source. How the calls were made is not given here.

Test: NIH3T3 cell viability loss – plate reader, cherry-pick, two tests, cytotoxicity control, dose response (AID 651900)
Conditions: activity: test 2 concentration series, at 26 µM

Structure (SMILES)	activity [%]	outcome
C=CCn1c(SCc2c(C(=O)OC)sc(N)c2C(=O)OC)nnc1-c1ccc(Cl)cc1	-11.5	inactive
C=C(C)CSc1nc(N)c2c3c(sc2n1)CCC3	4.68	inactive
CC1(C)CC(=O)C=C(c2ccc3ncccc3c2)C1	-5.48	inactive
CC(=O)O[C@]1(C(C)=O)CC[C@H]2[C@@H]3C=C(C)C4=CC(=O)CC[C@]4(C)[C@H]3CC[C@@]21C	-6.83	inactive
COc1cc(-c2n[nH]c(=S)n2Cc2ccccc2)cc(OC)c1OC	8.41	inactive
Cc1c2cnn(CC(=O)NCc3ccccn3)c(=O)c2c(C)n1Cc1ccc(Cl)cc1	7.63	inactive
O=c1[nH]c(N2CCN(Cc3ccc4c(c3)OCO4)CC2)nc2c1CCCC2	6.08	inactive
O=C(c1ccncc1)N1CC[C@@H]2[C@H]1c1cc(Br)ccc1N[C@@H]2CO	–	inactive
Cn1c(=O)c2c(nc(OCc3cccnc3)n2Cc2ccccc2)n(C)c1=O	-10.3	inactive
Cc1ccc(Cc2c(C)nc3nc(SCC(=O)NCCN4CCOCC4)nn3c2C)cc1	-6.78	inactive
COCCNC(=O)C[C@H]1CC[C@@H]2[C@H](COc3ccc(NC(=O)Nc4cccc(F)c4)cc3C(=O)N2C)O1	–	inactive
CCC(CO)Oc1cc(NC(=O)c2cccc(F)c2)c2ncn(C(C)C)c2c1 (configuration not stated)	–	inactive
Cc1nc2nc(SCC(=O)NCc3ccco3)nn2c(C)c1Cc1ccccc1	-7.64	inactive
CC(=O)CSc1nnc(CSc2ncccn2)n1C1CCCCC1	1.8	inactive
CCCOc1ccc2c3c(c(=O)oc2c1OCCC)CCC3	-3.77	inactive
